The other results are listed elsewhere or left out. A number with no mark means an inactive call.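 How the source made its calls: active means mean inhibition across replicates of at least 20% with every single replicate also at 20% or more; inconclusive means mean inhibition at least 20% but some replicate falls below 20%; inactive means mean inhibition under 20% and not all replicates reach it.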
Test system: PglD UDP-4-amino-sugar N-acetyltransferase (Campylobacter jejuni)
Assay: PglD acetyltransferase inhibitors, confirmation, biochemical, DTNB absorbance, single point, cherry-picked samples (AID 743156);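 further: initial rate of CoA release by acetyl transfer from AcCoA to the UDP-4-amino sugar; 0% = median of neutral control wells and 100% = median of positive control wells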
Settings: Purified C. jejuni PglD, DTNB absorbance 412 nm; at 20 µM; stronger effect = higher value

## c1ccc2sc(N3CCNCC3)nc2c1
  inhibition: 8.98%
